Data as given in PubChem BioAssay (NCATS).
Results filed as inconclusive are left out. Activity calls are given as the source filed them. Unless noted, the call rests on the fitted dose curve; in most records, active means well fitted curve in the direction sought with a large enough effect; inconclusive means small, poorly fitted or top-dose-only effect, or another doubt; inactive means no such curve, though single readings can be large; an effect the other way counts as inactive or inconclusive.

Tests used:
[1] = biological target: Ubiquitin carboxyl-terminal hydrolase 1 (Homo sapiens) (UniProt O94782); test: Inhibitors of USP1/UAF1: Pilot qHTS (AID 504865);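 further: rhodamine fluorescence freed from ubiquitin-rhodamine substrate followed over time; top concentration of the series differs between compounds; nearly all actives have a fitted effect of over 35% in size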
In short: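 USP1/UAF1 complex (1nM) preincubated with compound 15 min at room temperature, then Ub-Rho substrate (150nM final) added. Fluorescence read kinetically at 480/540 nm, 6 reads every 60 seconds. Buffer: 50mM HEPES pH 7.8, 0.5mM EDTA, 0.1 mg/ml BSA, 1mM TCEP, 0.01% Tween-20.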

[2] = biological target: Luciferin 4-monooxygenase (Photinus pyralis) (UniProt P08659); test: Biochemical firefly luciferase enzyme assay for NPC (AID 624030);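 further: purified P. pyralis luciferase at 10 nM with luciferin and ATP substrate; nearly all actives have a fitted effect of over 70% in size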
In short: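 Direct inhibition of firefly luciferase enzyme (10 nM final, 50 mM Tris Acetate) assessed by luminescence within 5 minutes. Percent activity scaled between DMSO and PTC124 positive control, with concentration-effect curves classified by fit quality and response.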

[3] = S16 Schwann cell viability assay (CellTiter-Glo assay) (AID 624031);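 further: native untransfected S16 rat Schwann cells; cellular ATP luminescence as a viability measure; nearly all actives have a fitted effect of over 70% in size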
In short: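 Parental S16 cells, 24 h compound, 37 °C. ATP-luminescence viability; DMSO = 0% activity, empty wells as reference; curves classified by fit quality and efficacy.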

[4] = S16 Schwann cell PMP22 intronic element beta-lactamase assay (AID 624044; calls by dose curve; further: nearly all actives have a fitted effect of over 15% in size); details: S16 rat Schwann cells, PMP22 element beta-lactamase FRET, 24 h; ratio activity, negative = inhibition: at 38.3 µM (top of the series) unless noted
In short: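 Beta-lactamase reporter under a PMP22 intronic regulatory element in stable S16 rat Schwann cells; 24 h compound exposure. 460 nm blue signal normalized between DMSO (0%) and potassium clavulanate, with 535 nm FRET tracking viability; curves classed by r2 and response.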

[5] = biological target: Cytochrome P450 2D6 (Homo sapiens) (UniProt P10635); test: Cytochrome P450 family 2 subfamily D member 6 (CYP2D6) small molecule antagonists: luciferase biochemical (cell-free) qHTS assay (AID 1645840; active means well fitted curve in the direction sought with a large enough effect in the repeat runs; an effect the other way counts as inactive or inconclusive; further: nearly all actives have a fitted effect of over 55% in size)
In short: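 P450-Glo CYP2D6 system: proluciferin substrate converted by enzyme to luciferin, read by luminescence proportional to activity. Enzyme-substrate mix with compound 10 min at room temperature, then NADPH regeneration 1 h before detection reagent.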

[6] = biological target: Cytochrome P450 3A4 (Homo sapiens) (UniProt P08684); test: Cytochrome P450 family 3 subfamily A member 4 (CYP3A4) small molecule antagonists: luciferase qHTS assay (AID 1645841; active means well fitted curve in the direction sought with a large enough effect in the repeat runs; an effect the other way counts as inactive or inconclusive; further: nearly all actives have a fitted effect of over 45% in size)
In short: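 Luminescent CYP3A4 activity readout: compounds plus enzyme-substrate mix 10 min at room temperature, reaction started with NADPH regenerating system for 1 h, stopped with detection reagent, read after 20 min. Ketoconazole served as control.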

[7] = biological target: Cytochrome P450 2C9 (Homo sapiens) (UniProt P11712); test: Cytochrome P450 family 2 subfamily C member 9 (CYP2C9) small molecule antagonists: luciferase biochemical (cell-free) qHTS assay (AID 1645842; active means well fitted curve in the direction sought with a large enough effect in the repeat runs; an effect the other way counts as inactive or inconclusive; further: nearly all actives have a fitted effect of over 55% in size)
In short: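 P450-Glo CYP2C9 system: proluciferin substrate with enzyme in mix containing 0.4% BSA, 10 min at room temperature, then NADPH regeneration solution added and incubated 1 h at 37C. Detection reagent stopped reaction; luminescence read after 20 min as RLU.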

[8] = qHTS profiling for inhibitors of Plasmodium falciparum proliferation (AID 504749); further: nearly all actives have a fitted effect of over 60% in size; further: potency means the concentration at half of the fitted maximal effect; details: P. falciparum in erythrocytes, SYBR Green DNA, 72 h
In short: (§1)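 In a 72 h erythrocytic culture (37 C, humidified, 5% CO2) at 2.5% hematocrit and 0.3% starting parasitemia, compounds were tested; SYBR Green I in detergent lysis buffer stained parasite DNA overnight.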

3D7 = test: as above; details: P. falciparum in erythrocytes, SYBR Green DNA, 72 h; series mostly up to 28.7 µM
In short: as §1

7G8 = test: as above; details: P. falciparum in erythrocytes, SYBR Green DNA, 72 h; series mostly up to 12.8 µM
In short: as §1

AA1029 = test: as above; details: P. falciparum in erythrocytes, SYBR Green DNA, 72 h; series mostly up to 28.7 µM
In short: as §1

AS120 = test: as above; details: P. falciparum in erythrocytes, SYBR Green DNA, 72 h; series mostly up to 28.7 µM
In short: as §1

ATS189 = test: as above; details: P. falciparum in erythrocytes, SYBR Green DNA, 72 h; series mostly up to 28.7 µM
In short: as §1

ATS95 = test: as above; details: P. falciparum in erythrocytes, SYBR Green DNA, 72 h; series mostly up to 28.7 µM
In short: as §1

C2A = test: as above; details: P. falciparum in erythrocytes, SYBR Green DNA, 72 h; series mostly up to 28.7 µM
In short: as §1

CP191 = test: as above; details: P. falciparum in erythrocytes, SYBR Green DNA, 72 h; series mostly up to 28.7 µM
In short: as §1

CP192 = test: as above; details: P. falciparum in erythrocytes, SYBR Green DNA, 72 h; series mostly up to 28.7 µM
In short: as §1

CP194 = test: as above; details: P. falciparum in erythrocytes, SYBR Green DNA, 72 h; series mostly up to 28.7 µM
In short: as §1

CP201 = test: as above; details: P. falciparum in erythrocytes, SYBR Green DNA, 72 h; series mostly up to 28.7 µM
In short: as §1

CP203 = test: as above; details: P. falciparum in erythrocytes, SYBR Green DNA, 72 h; series mostly up to 28.7 µM
In short: as §1

CP211 = test: as above; details: P. falciparum in erythrocytes, SYBR Green DNA, 72 h; series mostly up to 28.7 µM
In short: as §1

CP215 = test: as above; details: P. falciparum in erythrocytes, SYBR Green DNA, 72 h; series mostly up to 28.7 µM
In short: as §1

CP217 = test: as above; details: P. falciparum in erythrocytes, SYBR Green DNA, 72 h; series mostly up to 28.7 µM
In short: as §1

CP237 = test: as above; details: P. falciparum in erythrocytes, SYBR Green DNA, 72 h; series mostly up to 28.7 µM
In short: as §1

CP238 = test: as above; details: P. falciparum in erythrocytes, SYBR Green DNA, 72 h; series mostly up to 28.7 µM
In short: as §1

CP247 = test: as above; details: P. falciparum in erythrocytes, SYBR Green DNA, 72 h; series mostly up to 28.7 µM
In short: as §1

CP250 = test: as above; details: P. falciparum in erythrocytes, SYBR Green DNA, 72 h; series mostly up to 12.8 µM
In short: as §1

CP252 = test: as above; details: P. falciparum in erythrocytes, SYBR Green DNA, 72 h; series mostly up to 12.8 µM
In short: as §1

CP256 = test: as above; details: P. falciparum in erythrocytes, SYBR Green DNA, 72 h; series mostly up to 28.7 µM
In short: as §1

CP260 = test: as above; details: P. falciparum in erythrocytes, SYBR Green DNA, 72 h; series mostly up to 28.7 µM
In short: as §1

CP262 = test: as above; details: P. falciparum in erythrocytes, SYBR Green DNA, 72 h; series mostly up to 28.7 µM
In short: as §1

CP265 = test: as above; details: P. falciparum in erythrocytes, SYBR Green DNA, 72 h; series mostly up to 12.8 µM
In short: as §1

CP268 = test: as above; details: P. falciparum in erythrocytes, SYBR Green DNA, 72 h; series mostly up to 28.7 µM
In short: as §1

CP269 = test: as above; details: P. falciparum in erythrocytes, SYBR Green DNA, 72 h; series mostly up to 28.7 µM
In short: as §1

CP286 = test: as above; details: P. falciparum in erythrocytes, SYBR Green DNA, 72 h; series mostly up to 28.7 µM
In short: as §1

CP291 = test: as above; details: P. falciparum in erythrocytes, SYBR Green DNA, 72 h; series mostly up to 28.7 µM
In short: as §1

CP297 = test: as above; details: P. falciparum in erythrocytes, SYBR Green DNA, 72 h; series mostly up to 28.7 µM
In short: as §1

CP305 = test: as above; details: P. falciparum in erythrocytes, SYBR Green DNA, 72 h; series mostly up to 28.7 µM
In short: as §1

CP315 = test: as above; details: P. falciparum in erythrocytes, SYBR Green DNA, 72 h; series mostly up to 28.7 µM
In short: as §1

CP325 = test: as above; details: P. falciparum in erythrocytes, SYBR Green DNA, 72 h; series mostly up to 28.7 µM
In short: as §1

CP329 = test: as above; details: P. falciparum in erythrocytes, SYBR Green DNA, 72 h; series mostly up to 28.7 µM
In short: as §1

CP335 = test: as above; details: P. falciparum in erythrocytes, SYBR Green DNA, 72 h; series mostly up to 12.8 µM
In short: as §1

DFO2036 = test: as above; details: P. falciparum in erythrocytes, SYBR Green DNA, 72 h; series mostly up to 28.7 µM
In short: as §1

DIV14 = test: as above; details: P. falciparum in erythrocytes, SYBR Green DNA, 72 h; series mostly up to 28.7 µM
In short: as §1

DIV30 = test: as above; details: P. falciparum in erythrocytes, SYBR Green DNA, 72 h; series mostly up to 28.7 µM
In short: as §1

Dd2 = test: as above; details: P. falciparum in erythrocytes, SYBR Green DNA, 72 h; series mostly up to 28.7 µM
In short: as §1

ECU = test: as above; details: P. falciparum in erythrocytes, SYBR Green DNA, 72 h; series mostly up to 28.7 µM
In short: as §1

FAB9 = test: as above; details: P. falciparum in erythrocytes, SYBR Green DNA, 72 h; series mostly up to 28.7 µM
In short: as §1

GB4 = test: as above; details: P. falciparum in erythrocytes, SYBR Green DNA, 72 h; series mostly up to 28.7 µM
In short: as §1

HB3 = test: as above; details: P. falciparum in erythrocytes, SYBR Green DNA, 72 h; series mostly up to 28.7 µM
In short: as §1

ICS = test: as above; details: P. falciparum in erythrocytes, SYBR Green DNA, 72 h; series mostly up to 28.7 µM
In short: as §1

JCK = test: as above; details: P. falciparum in erythrocytes, SYBR Green DNA, 72 h; series mostly up to 28.7 µM
In short: as §1

N140 = test: as above; details: P. falciparum in erythrocytes, SYBR Green DNA, 72 h; series mostly up to 28.7 µM
In short: as §1

P93_24 = test: as above; details: P. falciparum in erythrocytes, SYBR Green DNA, 72 h; series mostly up to 28.7 µM
In short: as §1

P94_40 = test: as above; details: P. falciparum in erythrocytes, SYBR Green DNA, 72 h; series mostly up to 28.7 µM
In short: as §1

PAD = test: as above; details: P. falciparum in erythrocytes, SYBR Green DNA, 72 h; series mostly up to 28.7 µM
In short: as §1

PC26 = test: as above; details: P. falciparum in erythrocytes, SYBR Green DNA, 72 h; series mostly up to 28.7 µM
In short: as §1

TAB109 = test: as above; details: P. falciparum in erythrocytes, SYBR Green DNA, 72 h; series mostly up to 12.8 µM
In short: as §1

TAB113 = test: as above; details: P. falciparum in erythrocytes, SYBR Green DNA, 72 h; series mostly up to 28.7 µM
In short: as §1

TAB165 = test: as above; details: P. falciparum in erythrocytes, SYBR Green DNA, 72 h; series mostly up to 28.7 µM
In short: as §1

W2 = test: as above; details: P. falciparum in erythrocytes, SYBR Green DNA, 72 h; series mostly up to 12.8 µM
In short: as §1

Measured: Potency

Chain of Luciferin 4-monooxygenase (Photinus pyralis) (P08659 whole entry, looked up): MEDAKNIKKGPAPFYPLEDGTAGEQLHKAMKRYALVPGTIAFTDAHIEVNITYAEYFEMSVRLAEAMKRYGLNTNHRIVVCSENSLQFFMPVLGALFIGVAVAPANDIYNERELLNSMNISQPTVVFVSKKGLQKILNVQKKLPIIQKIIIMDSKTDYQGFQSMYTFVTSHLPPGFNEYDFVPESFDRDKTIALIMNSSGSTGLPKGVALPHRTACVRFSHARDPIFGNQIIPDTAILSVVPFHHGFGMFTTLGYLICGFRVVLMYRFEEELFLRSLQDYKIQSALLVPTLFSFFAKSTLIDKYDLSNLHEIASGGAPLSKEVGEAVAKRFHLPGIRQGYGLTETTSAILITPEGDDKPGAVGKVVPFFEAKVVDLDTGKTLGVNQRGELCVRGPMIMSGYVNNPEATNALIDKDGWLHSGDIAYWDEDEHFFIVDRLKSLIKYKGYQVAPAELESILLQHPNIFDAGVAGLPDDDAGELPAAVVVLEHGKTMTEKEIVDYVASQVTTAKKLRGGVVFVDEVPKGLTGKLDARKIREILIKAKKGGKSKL
Chain of Cytochrome P450 2D6 (Homo sapiens) (P10635 whole entry, looked up): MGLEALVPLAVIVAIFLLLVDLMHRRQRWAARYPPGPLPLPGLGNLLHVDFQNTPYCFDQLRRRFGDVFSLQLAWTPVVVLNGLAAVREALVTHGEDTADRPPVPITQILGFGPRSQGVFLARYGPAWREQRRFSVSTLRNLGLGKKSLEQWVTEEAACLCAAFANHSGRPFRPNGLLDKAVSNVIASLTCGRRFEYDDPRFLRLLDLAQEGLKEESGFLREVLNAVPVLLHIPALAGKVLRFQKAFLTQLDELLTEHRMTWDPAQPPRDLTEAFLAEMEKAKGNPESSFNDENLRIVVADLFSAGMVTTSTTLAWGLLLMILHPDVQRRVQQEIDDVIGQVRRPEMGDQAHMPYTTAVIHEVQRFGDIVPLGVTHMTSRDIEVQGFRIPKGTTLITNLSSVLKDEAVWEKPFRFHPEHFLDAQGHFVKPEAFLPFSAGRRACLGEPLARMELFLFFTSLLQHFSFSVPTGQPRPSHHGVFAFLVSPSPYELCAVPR
Chain of Cytochrome P450 2C9 (Homo sapiens) (P11712 whole entry, looked up): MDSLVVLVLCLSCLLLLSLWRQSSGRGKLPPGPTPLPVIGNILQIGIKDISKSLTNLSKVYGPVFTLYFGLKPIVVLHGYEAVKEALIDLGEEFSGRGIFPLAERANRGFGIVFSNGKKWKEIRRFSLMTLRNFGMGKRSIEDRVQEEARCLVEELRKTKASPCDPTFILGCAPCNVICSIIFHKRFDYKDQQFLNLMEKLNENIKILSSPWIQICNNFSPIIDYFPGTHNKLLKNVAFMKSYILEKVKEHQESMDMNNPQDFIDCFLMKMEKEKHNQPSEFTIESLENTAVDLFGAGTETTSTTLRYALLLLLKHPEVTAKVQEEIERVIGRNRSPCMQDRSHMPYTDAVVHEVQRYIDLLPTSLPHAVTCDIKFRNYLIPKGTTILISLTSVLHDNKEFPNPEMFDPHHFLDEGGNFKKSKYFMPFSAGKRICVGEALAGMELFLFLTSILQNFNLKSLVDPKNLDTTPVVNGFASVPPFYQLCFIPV
Chain of Cytochrome P450 3A4 (Homo sapiens) (P08684 whole entry, looked up): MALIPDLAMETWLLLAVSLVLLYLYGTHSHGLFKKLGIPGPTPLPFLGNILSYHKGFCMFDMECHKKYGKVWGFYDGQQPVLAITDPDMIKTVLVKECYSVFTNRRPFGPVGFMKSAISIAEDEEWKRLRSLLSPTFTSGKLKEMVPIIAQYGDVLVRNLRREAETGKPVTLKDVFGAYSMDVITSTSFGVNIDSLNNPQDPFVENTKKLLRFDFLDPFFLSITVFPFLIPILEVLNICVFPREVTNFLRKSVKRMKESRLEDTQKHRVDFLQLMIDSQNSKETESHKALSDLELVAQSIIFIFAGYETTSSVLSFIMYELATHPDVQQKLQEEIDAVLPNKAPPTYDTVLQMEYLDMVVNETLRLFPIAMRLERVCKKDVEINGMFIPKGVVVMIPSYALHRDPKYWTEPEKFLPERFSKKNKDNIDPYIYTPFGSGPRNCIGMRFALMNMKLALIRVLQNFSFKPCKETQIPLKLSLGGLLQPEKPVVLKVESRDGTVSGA
Chain of Ubiquitin carboxyl-terminal hydrolase 1 (Homo sapiens) (O94782 whole entry, looked up): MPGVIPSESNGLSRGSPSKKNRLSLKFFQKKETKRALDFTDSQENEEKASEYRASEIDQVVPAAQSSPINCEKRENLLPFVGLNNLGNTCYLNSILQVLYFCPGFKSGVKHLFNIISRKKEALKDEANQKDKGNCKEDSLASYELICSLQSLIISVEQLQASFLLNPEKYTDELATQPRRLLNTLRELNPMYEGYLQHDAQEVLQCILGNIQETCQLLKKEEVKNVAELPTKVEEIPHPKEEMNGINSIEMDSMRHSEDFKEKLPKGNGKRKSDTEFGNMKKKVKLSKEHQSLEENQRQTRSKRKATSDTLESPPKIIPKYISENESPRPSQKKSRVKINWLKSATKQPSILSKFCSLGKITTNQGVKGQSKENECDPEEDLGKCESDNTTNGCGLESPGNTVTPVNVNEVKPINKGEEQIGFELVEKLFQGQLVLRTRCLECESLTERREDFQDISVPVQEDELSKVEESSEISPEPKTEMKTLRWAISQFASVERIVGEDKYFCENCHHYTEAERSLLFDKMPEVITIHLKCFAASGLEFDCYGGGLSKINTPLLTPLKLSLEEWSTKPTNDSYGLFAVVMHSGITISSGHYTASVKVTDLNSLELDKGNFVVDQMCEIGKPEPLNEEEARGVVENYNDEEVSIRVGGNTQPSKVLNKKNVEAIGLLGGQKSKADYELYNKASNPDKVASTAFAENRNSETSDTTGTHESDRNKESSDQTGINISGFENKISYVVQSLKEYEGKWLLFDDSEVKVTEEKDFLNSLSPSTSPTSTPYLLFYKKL

O=[As]O[As]=O (configuration not stated)
inactive: [1] | [2] | [3] | [4] | [5] | [6] | [7] | CP262
active: [8]; parasite line A 8.91 µM | [8]; parasite line B 8.91 µM | 3D7 11.2 µM | 7G8 3.98 µM | AA1029 11.2 µM | AS120 11.2 µM | ATS189 8.91 µM | ATS95 10 µM | C2A 12.6 µM | CP191 11.2 µM | CP192 9.53 µM | CP194 13.5 µM | CP201 13.5 µM | CP203 10.7 µM | CP211 12 µM | CP215 13.5 µM | CP217 7.94 µM | CP237 11.2 µM | CP238 8.91 µM | CP247 7.94 µM | CP250 7.94 µM | CP252 12.6 µM | CP256 8.91 µM | CP260 6.31 µM | CP265 12.6 µM | CP268 15.1 µM | CP269 6.01 µM | CP286 8.91 µM | CP291 6.75 µM | CP297 9.53 µM | CP305 8.49 µM | CP315 13.5 µM | CP325 6.75 µM | CP329 15.1 µM | CP335 7.57 µM | DFO2036 12.6 µM | DIV14 6.01 µM | DIV30 8.49 µM | Dd2 7.94 µM | ECU 8.91 µM | FAB9 11.2 µM | GB4 8.49 µM | HB3 11.2 µM | ICS 7.08 µM | JCK 11.2 µM | N140 7.94 µM | P93_24 5.01 µM | P94_40 7.08 µM | PAD 8.91 µM | PC26 15.1 µM | TAB109 7.08 µM | TAB113 7.94 µM | TAB165 6.31 µM | W2 4.26 µM
